This is a sample that favours compounds with a hit; in the whole collection about 2.8% have one here.
HSP90 refold inh – HSP90 inhibitors, primary screen, cell lysate, luminescence; Heat shock protein HSP 90 (rabbit reticulocyte lysate; luciferase refolding); Rabbit reticulocyte lysate, luciferase refolding luminescence, 3 h; inhibition, % at 5.6 µM; 290,000 compounds, 0.91% hits; AID 1789, 2009;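 active means inhibition above the screen-wide mean plus 3 SD, computed separately per campaign, cut at about 16% in these data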;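 further: inhibitors lower the luminescence because luciferase stays unfolded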
SENP8 block-1 – SENP8 protease inhibitors, primary screen, biochemical, luminescence; Sentrin-specific protease 8 (Homo sapiens), Q96LD8; purified SENP8, Z-RLRGG-aminoluciferin cleavage; inhibition, % at 10 µM; 330,000 compounds, 1.2% hits; AID 2540, 2010; in the data active means inhibition above about 50%
Target sequence (Q96LD8 whole entry, looked up): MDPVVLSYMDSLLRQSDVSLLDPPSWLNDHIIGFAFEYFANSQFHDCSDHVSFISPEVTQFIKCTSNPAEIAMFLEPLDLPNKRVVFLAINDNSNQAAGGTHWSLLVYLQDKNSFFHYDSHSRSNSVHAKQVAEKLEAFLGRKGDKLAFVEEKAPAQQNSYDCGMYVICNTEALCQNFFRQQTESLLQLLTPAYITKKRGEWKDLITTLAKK
SENP7 inh – SENP7 protease inhibitors, primary screen, biochemical, luminescence, uHTS; Sentrin-specific protease 7 (Homo sapiens), Q9BQF6; recombinant SENP7, Z-RLRGG-aminoluciferin luminescence, 40 min; inhibition, % at 5 µM; 330,000 compounds, 1.5% hits; AID 434973, 2010;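 active means inhibition above about 50% at the single test dose, limit read from the data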
SENP8 block-2 – human SENP8 protease inhibitors, primary screen, biochemical, fluorescence, Nedd8 protein substrate, uHTS. Sentrin-specific protease 8 (Homo sapiens), Q96LD8. recombinant SENP8. inhibition, % at 20 µM. 360,000 compounds, 0.64% hits; in the data active means inhibition mostly above about 40%, no sharp cut-off; inactive means mostly below about 27%
SENP6 block – SENP6 protease inhibitors, primary screen, biochemical, luminescence, uHTS; 330,000 compounds, 1.8% hits; inhibition, % at 10 µM; Sentrin-specific protease 6 (Homo sapiens), Q9GZR1; Recombinant SENP6 catalytic domain, aminoluciferin luminescence;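 active means inhibition above about 50% at the single tested dose, limit read from the data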
Target sequence (Q9GZR1 628-1112 limits assumed): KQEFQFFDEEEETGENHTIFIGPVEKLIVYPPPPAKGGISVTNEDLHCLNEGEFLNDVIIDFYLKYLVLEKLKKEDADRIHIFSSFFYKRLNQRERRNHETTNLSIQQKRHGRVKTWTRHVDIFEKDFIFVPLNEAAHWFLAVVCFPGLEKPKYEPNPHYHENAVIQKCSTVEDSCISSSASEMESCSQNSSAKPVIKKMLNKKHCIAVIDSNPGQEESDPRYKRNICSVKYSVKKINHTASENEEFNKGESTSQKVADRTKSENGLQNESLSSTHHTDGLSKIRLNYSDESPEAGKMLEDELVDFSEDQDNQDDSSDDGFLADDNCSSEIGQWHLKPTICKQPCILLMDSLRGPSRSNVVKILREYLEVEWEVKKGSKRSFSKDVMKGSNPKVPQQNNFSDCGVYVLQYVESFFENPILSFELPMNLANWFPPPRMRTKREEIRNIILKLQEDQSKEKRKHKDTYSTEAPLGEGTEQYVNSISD
Platelet DG rel – inhibitors of platelet dense granule secretion, primary screen, cell-based, MLPCN, human platelets. human platelet-rich plasma, SFLLRN dense granule ATP release, luminescence. inhibition, %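 (compounds screened at 7.5 µM in platelet-rich plasma)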. 300,000 compounds, 0.22% hits. AID 1663, 2009;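 active means mean replicate score, as percent of positive control, at or above 50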
Each line names hits and unclear results; the compound was inactive in the other large screens.

Cc1c(C)c2ccc(OCC(=O)N3CCC(C(=O)O)CC3)cc2oc1=O	HSP90 refold inh 16.1
NS(=O)(=O)c1ccc(CNC(=O)Cc2ccsc2)cc1	none
O=C1c2ccccc2C(=O)c2cc(N3CCCCC3)ccc21	SENP8 block-2 43.7 (no result: HSP90 refold inh, SENP8 block-1, SENP7 inh, SENP6 block, Platelet DG rel)
Cc1[nH]n(-c2ccccc2)c(=O)c1C(C[N+](=O)[O-])c1ccccc1Cl (stereo unspecified)	SENP8 block-2 64.3
Cc1ccc(NC(=O)CN(C)C(=O)C2CC(=O)N(Cc3ccccc3)C2)cc1 (stereo unspecified)	none
CC(=O)c1c(C)nn(CC(=O)NC2CCCN(Cc3ccc(CC(C)C)cc3)C2)c1C (stereo unspecified)	Platelet DG rel 76.5
Cc1nn(CC#N)c(=O)n1-c1ccc(Cl)cc1	none
COc1cccc(-c2nc(-c3ccc(Br)o3)no2)c1	SENP8 block-1 72.4, SENP7 inh 84.0, SENP6 block 84.8
C/C(=N/NC(=O)Nc1ccccc1)c1ccc(C)cc1	none
COc1cccc(N=Nc2c(N)[nH]n3c(=O)cc(-c4ccccc4)nc23)c1	SENP8 block-2 65.3
Cc1cc(C)cc(N(CC(=O)N2CCCCCC2)S(C)(=O)=O)c1	none
CC(=O)N=c1sc2ccccc2n1C	none
Cc1cc(C)c2c(n1)SCC(=O)N2CC(=O)Nc1cccc(Cl)c1	HSP90 refold inh 31.3
Cc1ccc(-n2c(N)c(C#N)c(-c3ccccc3)c(C#N)c2=O)cc1	Platelet DG rel 87
C#Cc1cccc(NC(=O)c2ccc(Cl)cc2Cl)c1	SENP8 block-1 62, SENP7 inh 74, SENP6 block 73
NS(=O)(=O)c1ccc(N=Nc2ccc(=O)[nH]c2O)cc1	SENP8 block-2 64 (no result: SENP8 block-1, SENP7 inh, SENP6 block)
CCc1cc2c(=O)c(-c3nc(C)cs3)coc2cc1O	SENP7 inh 77.2, SENP6 block 66.4
Nc1ccc(N=Nc2ccccc2)c(N)n1	SENP8 block-2 36
CCOc1ccc(C2OCCC(C)O2)cc1OC (stereo unspecified)	none (no result: HSP90 refold inh, SENP8 block-1, SENP7 inh, SENP6 block, Platelet DG rel)
Cn1c(-c2cnn(-c3ccccc3)c2N)n[nH]c1=S	Platelet DG rel 61
CC(C)n1cc(C(=O)N2CCCC(N3CCN(c4cccc(Cl)c4)CC3)C2)cn1 (stereo unspecified)	none
COc1cc(/C=N/Nc2nncn2/N=C/c2ccc(O)c(OC)c2)ccc1O	Platelet DG rel 56
Cc1ccc(N2C(=O)/C(=C\c3ccco3)SC2=S)cc1	SENP8 block-2 48
CCOC(=O)c1[nH]c(C)c(C(=O)Nc2ccc3c(c2)OCCO3)c1C	none
Cc1ccc2cccc(NC3OC(=O)c4ccccc43)c2n1 (stereo unspecified)	SENP6 block 51.0
COc1ccc(Cl)cc1C(=O)Nn1cnnc1	none
COc1ccc(Nc2nnc(SCc3cc([N+](=O)[O-])cc4c3OCOC4)s2)cc1	none
COc1ccc(C2C(=O)N(C3CCCCC3)CC(=O)N2Cc2ccc3c(c2)OCO3)cc1 (stereo unspecified)	SENP6 block 100.1
Cc1ccc(-c2cn3nc(C)c(C)nc3n2)cc1	SENP8 block-1 53
Cc1ccc(OCCC(=O)OC(C)C(=O)Nc2ccc(Cl)cn2)cc1 (stereo unspecified)	none (no result: HSP90 refold inh)
FC(F)(F)C1=Nc2cccc3cccc(c23)N1	SENP8 block-2 62 (no result: HSP90 refold inh, Platelet DG rel)
CC(=O)NC(CC(=O)N(Cc1ccccc1)c1cccc(C)c1)c1ccccc1 (stereo unspecified)	none
Cc1[nH]n(C(N)=S)c(=O)c1N=Nc1ccc2ccccc2c1	none (no result: SENP8 block-1, SENP7 inh, SENP6 block)
Cc1[nH]c(=O)[nH]c(=O)c1/C=N/NC(=O)CCNC(=O)OC(C)(C)C	Platelet DG rel 76.5
CCc1ccc(CN(C)CC(=O)Nc2ccc(S(=O)(=O)N3CCOCC3)cc2)cc1	none (no result: HSP90 refold inh, Platelet DG rel)
CC1CCC(NC(=O)CCC(=O)N2CC(C)Oc3ccccc32)CC1 (stereo unspecified)	none
C/C(=N\NC(=O)c1ccc(OC2OCCOC2Oc2ccc(C(=O)N/N=C(\C)c3ccncc3)cc2)cc1)c1ccncc1 (stereo unspecified)	none
O=C(c1ccccc1)c1ccc(-c2ccc(O)cc2)cc1	SENP8 block-1 51.0, SENP6 block 50.4
C=CCN(C(=O)CNC(=O)c1ccco1)C(C(=O)NC1CCCC1)c1ccc(OC)cc1 (stereo unspecified)	none
Cc1ccc(C=C2C=C(c3ccccc3)OC2=O)cc1	none (no result: HSP90 refold inh, SENP8 block-1, SENP7 inh, SENP6 block, Platelet DG rel)
NNC(=O)c1cc(C23CC4CC(CC(C4)C2)C3)[nH]n1	none
CC(O)CNCCCOc1ccccc1OCc1ccccc1 (stereo unspecified)	HSP90 refold inh 16.7
O=C(Cn1c(-c2cncs2)nc2ccccc21)NCc1ccccc1	HSP90 refold inh 16.2
CCCc1cc(C(=O)N2CCCC(N3CCN(c4ccccc4F)CC3)C2)n(C)n1 (stereo unspecified)	Platelet DG rel 53
O=C(Nc1ccc(Cl)cn1)c1cccc2c(Br)cccc12	none
Cc1[nH]c(N=Nc2ccccc2)nc1N=Nc1ccccc1	SENP8 block-2 67.7
CCc1ccc2c(c1)C(=O)c1ccccc1C2=O	SENP8 block-1 78.8, SENP7 inh 83.1, SENP6 block 77.5
CCOC(=O)N1CCC(NC(=O)CN2C(=O)CSc3nc(C)cc(C)c32)CC1	none
COc1cc(NC(=O)CCC(=O)c2cccs2)cc(OC)c1	none
CCOC(=O)CN1C(=O)S/C(=C/c2ccc(C)o2)C1=O	none
Cn1cccc1C(=O)C(=O)Nc1cccc(Cl)c1Cl	SENP7 inh 89
CCC1(C)N=C(N)Nc2nc3cc(C)c(C)cc3n21 (stereo unspecified)	none
Cc1cc(O)ccc1Nc1nc(-c2cccnc2)cs1	none
CC(C)N1C[C@@]23C=C[C@@H](O2)C(C(=O)OCc2ccccc2)[C@H]3C1=O (stereo partly specified)	Platelet DG rel 56.3
C[C@@H]1OC(Nc2ccc(N=Nc3ccccc3)cc2)[C@H](O)[C@H](O)[C@H]1O (stereo partly specified)	SENP8 block-2 40
Cc1cccc(NC(=O)c2ccc(NCCO)c([N+](=O)[O-])c2)n1	Platelet DG rel 85

Screening results deposited in PubChem BioAssay by several laboratories.
